Results reported in PubChem BioAssay (Tox21).
“And” between values parts separate entries of the source, which are not always exact repeats. Identical values can stand only once. Results filed as inconclusive are left out. Entries that show only a call come without a potency. Some structures have more than one record in an assay (separate samples or runs), and their calls can disagree. The source made the active and inactive calls. Unless noted, the call rests on the fitted dose curve; in most records, active means well fitted curve in the direction sought with a large enough effect in the repeat runs; inconclusive means weak or mixed curves; inactive means no such curve, though single readings can be large; an effect the other way counts as inactive or inconclusive.

Experiments:
[1] = qHTS assay to identify small molecule antagonists of the thyroid receptor (TR) signaling pathway - cell viability counter screen (AID 743064); further: nearly all actives have a fitted effect of over 50% in size; further: potency means the concentration at half of the fitted maximal effect
In short: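 In-well cytotoxicity read by CellTiter-Fluor (30 min, 37 C) following 23.5 h exposure of GH3 cells bearing a TRE-luciferase sensor. Compounds were added alongside 1 nM (final) T3 to drive TR transactivation.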

[2] = qHTS assay to identify small molecule antagonists of the thyroid receptor (TR) signaling pathway (AID 743065); further: nearly all actives have a fitted effect of over 55% in size; further: potency means the concentration at half of the fitted maximal effect
In short: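 Antagonism measured as loss of luciferase signal in GH3 cells stably carrying a TRE-luciferase reporter, co-treated with compound and T3 (1 nM final) for 23.5 h at 37 C. Viability was read in the same well by CellTiter-Fluor.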

[3] = system: thyroid hormone receptor (rat, GH3 cells); assay: qHTS assay to identify small molecule agonists of the thyroid receptor (TR) signaling pathway (AID 743066; calls by dose curve)
[4] = qHTS assay to identify small molecule antagonists of the estrogen receptor alpha (ER-alpha) signaling pathway using the BG1 cell line - cell viability counter screen (AID 743081);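 further: compound given together with 17beta-estradiol as the ER stimulus; nearly all actives have a fitted effect of over 45% in size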; further: potency means the concentration at half of the fitted maximal effect
[5] = target: Aromatase (Homo sapiens) (UniProt P11511); assay: qHTS assay to identify aromatase inhibitors (AID 743083); further: nearly all actives have a fitted effect of over 55% in size; further: potency means the concentration at half of the fitted maximal effect
[6] = qHTS assay to identify aromatase inhibitors - cell viability counter screen (AID 743084);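 further: cells stimulated with testosterone during compound exposure; nearly all actives have a fitted effect of over 55% in size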; further: potency means the concentration at half of the fitted maximal effect
[7] = target: Aryl hydrocarbon receptor (Homo sapiens) (UniProt P35869); assay: qHTS assay to identify small molecule that activate the aryl hydrocarbon receptor (AhR) signaling pathway (AID 743085); further: nearly all actives have a fitted effect of over 15% in size; further: potency means the concentration at half of the fitted maximal effect;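 on activation: HG2L7.5c1 human HepG2 liver cells with stably integrated DRE-driven firefly reporter; series mostly up to about 70 µM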
In short: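 Luminescence (ONE-Glo) from a dioxin-responsive-element luciferase reporter in HG2L7.5c1 HepG2 cells after 24 hr compound exposure at 37C; viability measured by CellTiter-Fluor fluorescence beforehand.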

[8] = qHTS assay to identify small molecule that activate the aryl hydrocarbon receptor (AhR) signaling pathway - cell viability counter screen (AID 743086); further: nearly all actives have a fitted effect of over 45% in size; further: potency means the concentration at half of the fitted maximal effect
In short: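 Cytotoxicity counter screen: CellTiter-Fluor signal (30 min, 37 C) in 4000 HepG2 cells/well carrying the DRE-luciferase reporter, following 24 h compound exposure at 37 C.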

[9] = target: Peroxisome proliferator-activated receptor gamma (Homo sapiens) (UniProt P37231); assay: qHTS assay to identify small molecule agonists of the peroxisome proliferator-activated receptor gamma (PPARg) signaling pathway (AID 743094; active means well fitted activation curve with a large enough effect in the signal ratio in the repeat runs, not every such curve was filed as active; the % refers to the signal ratio)
In short: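 GeneBLAzer PPARg UAS-bla HEK293H cells carrying a stably integrated beta-lactamase reporter were pre-incubated 5 h at 37C, then exposed to compounds in DMSO for 17 h at 37C; LiveBLAzer B/G FRET substrate was added for 1 h at room temperature and fluorescence read.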

[10] = target: Peroxisome proliferator-activated receptor gamma (Homo sapiens) (UniProt P37231); assay: qHTS assay to identify small molecule antagonists of the peroxisome proliferator-activated receptor gamma (PPARg) signaling pathway (AID 743191; calls by dose curve; further: series mostly up to about 63 µM; nearly all actives have a fitted effect of over 30% in size)
In short: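 Beta-lactamase reporter under UAS control in HEK293H PPARg-bla cells; compound treatment 17 h at 37C. Read-out: fluorescence intensity after 1 h room-temperature incubation with LiveBLAzer B/G FRET substrate.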

[11] = qHTS assay to identify small molecule antagonists of the peroxisome proliferator-activated receptor gamma (PPARg) signaling pathway - cell viability counter screen (AID 743194); further: nearly all actives have a fitted effect of over 55% in size; further: potency means the concentration at half of the fitted maximal effect
In short: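 Viability was measured as CellTiter-Glo luminescence in GeneBLAzer PPARg UAS-bla HEK293H cells. These cells had been exposed 17 h at 37 C to compounds together with rosiglitazone at 50 nM final, with the beta-lactamase readout taken in the same wells.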

[12] = qHTS assay for small molecule agonists of the antioxidant response element (ARE) signaling pathway (AID 743202; active means well fitted activation curve with a large enough effect in the signal ratio in the repeat runs, not every such curve was filed as active; the % refers to the signal ratio; further: potency means the concentration at half of the fitted maximal effect)
In short: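 Quantitative high-throughput format in HepG2 cells bearing an integrated ARE-beta-lactamase reporter. Compound exposure lasted 16 h at 37 C, and fluorescence was read 2 h after adding LiveBLAzer B/G substrate at room temperature.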

[13] = qHTS assay for small molecule agonists of the antioxidant response element (ARE) signaling pathway - cell viability counter screen (AID 743203; calls by dose curve; further: nearly all actives have a fitted effect of over 55% in size; further: potency means the concentration at half of the fitted maximal effect)
In short: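 CellSensor ARE-bla HepG2 cells, 2,000 per well, rested 5 hrs at 37C/5% CO2, then exposed to compound in DMSO for 16 hrs; viability read as CellTiter-Glo luminescence after 30 min at room temperature, in the reporter wells.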

[14] = qHTS assay for small molecule activators of the heat shock response signaling pathway (AID 743210; active means well fitted activation curve with a large enough effect in the signal ratio in the repeat runs, with a control signal flat, not every such curve was filed as active; the % refers to the signal ratio;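 further: HeLa cells with beta-lactamase reporter driven by heat shock elements; series mostly up to about 63 µM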)
In short: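 HeLa HSE-bla cells, overnight plating; cpd in DMSO 5 h, 37 C; LiveBLAzer B/G FRET substrate 2.5 h RT; fluorescence intensity read.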

[15] = qHTS assay to identify small molecule antagonists of the estrogen receptor alpha (ER-alpha) signaling pathway - cell viability counter screen (AID 743074; calls by dose curve;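 further: HEK293 cells carrying ER-alpha-UAS-bla reporter stimulated with 17beta-estradiol; nearly all actives have a fitted effect of over 45% in size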; further: potency means the concentration at half of the fitted maximal effect)
[16] = qHTS assay for small molecule activators of the heat shock response signaling pathway - cell viability counter screen (AID 743209); further: nearly all actives have a fitted effect of over 50% in size; further: potency means the concentration at half of the fitted maximal effect
In short: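 CellSensor HSE-bla HeLa cells, plated overnight at 37 C/5% CO2, were exposed to compounds in DMSO for 5 h at 37 C. Viability was then read in the same wells by CellTiter-Glo luminescence after 30 min at room temperature.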

[17] = target: Estrogen receptor (Homo sapiens) (UniProt P03372); assay: qHTS assay to identify small molecule antagonists of the estrogen receptor alpha (ER-alpha) signaling pathway (AID 743069; active means well fitted curve in the direction sought with a large enough effect in the signal ratio in the repeat runs, not every such curve was filed as active; the % refers to the signal ratio; further: potency means the concentration at half of the fitted maximal effect)
In short: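 ER-alpha-UAS-bla GripTite HEK293 line; 2% charcoal-stripped FBS overnight; plated, 4 hr 37C/5% CO2; cpd in DMSO + 17beta-estradiol, 18 hr 37C; LiveBLAzer B/G FRET substrate 2 hr RT; fluorescence intensity.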

[18] = target: Estrogen receptor (Homo sapiens) (UniProt P03372); assay: qHTS assay to identify small molecule agonists of the estrogen receptor alpha (ER-alpha) signaling pathway (AID 743075; calls by dose curve;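 further: HEK293 GripTite cells with ER-alpha and UAS-driven beta-lactamase reporter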)
[19] = target: Estrogen receptor (Homo sapiens) (UniProt P03372); assay: qHTS assay to identify small molecule agonists of the estrogen receptor alpha (ER-alpha) signaling pathway using the BG1 cell line (AID 743079); further: nearly all actives have a fitted effect of over 20% in size; further: potency means the concentration at half of the fitted maximal effect
[20] = qHTS assay to identify small molecule antagonists of the estrogen receptor alpha (ER-alpha) signaling pathway using the BG1 cell line (AID 743080; calls by dose curve;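 further: BG1 cells stimulated with 17beta-estradiol alongside compound; series mostly up to about 70 µM; nearly all actives have a fitted effect of over 25% in size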)
In short: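 BG1Luc4E2, endogenous ER-alpha, 4xERE-luc; 5 d charcoal-stripped FBS, phenol red free; 24 h plating; cpd + 17beta-estradiol 21.5 h, 37 C/5% CO2; CellTiter-Fluor viability 30 min, then ONE-Glo luciferase 30 min RT.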

Sequence of Estrogen receptor (Homo sapiens) (P03372 whole entry, looked up): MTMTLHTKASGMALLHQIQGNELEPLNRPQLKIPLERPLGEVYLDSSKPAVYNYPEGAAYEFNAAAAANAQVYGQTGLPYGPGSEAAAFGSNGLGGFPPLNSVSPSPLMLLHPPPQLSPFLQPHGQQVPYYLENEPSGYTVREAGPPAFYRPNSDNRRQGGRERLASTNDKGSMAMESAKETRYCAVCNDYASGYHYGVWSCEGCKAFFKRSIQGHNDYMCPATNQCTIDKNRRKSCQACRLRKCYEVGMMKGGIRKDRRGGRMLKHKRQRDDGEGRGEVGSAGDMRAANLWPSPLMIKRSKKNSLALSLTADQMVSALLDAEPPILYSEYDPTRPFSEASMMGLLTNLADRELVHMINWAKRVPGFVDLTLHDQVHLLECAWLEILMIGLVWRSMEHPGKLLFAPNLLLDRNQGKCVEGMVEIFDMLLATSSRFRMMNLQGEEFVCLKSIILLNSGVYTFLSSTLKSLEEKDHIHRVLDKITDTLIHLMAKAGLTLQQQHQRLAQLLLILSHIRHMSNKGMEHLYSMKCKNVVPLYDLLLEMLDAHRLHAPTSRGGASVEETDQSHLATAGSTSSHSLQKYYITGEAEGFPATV
Sequence of Peroxisome proliferator-activated receptor gamma (Homo sapiens) (P37231 whole entry, looked up): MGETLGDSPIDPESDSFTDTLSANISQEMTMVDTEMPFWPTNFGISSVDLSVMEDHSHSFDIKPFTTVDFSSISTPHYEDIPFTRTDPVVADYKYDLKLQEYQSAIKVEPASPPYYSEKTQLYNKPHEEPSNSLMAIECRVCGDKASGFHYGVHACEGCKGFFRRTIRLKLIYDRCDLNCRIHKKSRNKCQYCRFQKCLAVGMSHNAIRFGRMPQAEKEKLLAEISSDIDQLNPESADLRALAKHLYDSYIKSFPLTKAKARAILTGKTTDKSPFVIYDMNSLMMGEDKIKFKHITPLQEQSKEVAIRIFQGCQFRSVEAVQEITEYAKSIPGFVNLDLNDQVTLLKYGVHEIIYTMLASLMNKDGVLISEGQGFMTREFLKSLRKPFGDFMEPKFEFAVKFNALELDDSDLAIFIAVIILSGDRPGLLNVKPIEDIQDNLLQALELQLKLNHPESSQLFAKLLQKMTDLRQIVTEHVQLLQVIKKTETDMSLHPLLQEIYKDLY
Sequence of Aromatase (Homo sapiens) (P11511 whole entry, looked up): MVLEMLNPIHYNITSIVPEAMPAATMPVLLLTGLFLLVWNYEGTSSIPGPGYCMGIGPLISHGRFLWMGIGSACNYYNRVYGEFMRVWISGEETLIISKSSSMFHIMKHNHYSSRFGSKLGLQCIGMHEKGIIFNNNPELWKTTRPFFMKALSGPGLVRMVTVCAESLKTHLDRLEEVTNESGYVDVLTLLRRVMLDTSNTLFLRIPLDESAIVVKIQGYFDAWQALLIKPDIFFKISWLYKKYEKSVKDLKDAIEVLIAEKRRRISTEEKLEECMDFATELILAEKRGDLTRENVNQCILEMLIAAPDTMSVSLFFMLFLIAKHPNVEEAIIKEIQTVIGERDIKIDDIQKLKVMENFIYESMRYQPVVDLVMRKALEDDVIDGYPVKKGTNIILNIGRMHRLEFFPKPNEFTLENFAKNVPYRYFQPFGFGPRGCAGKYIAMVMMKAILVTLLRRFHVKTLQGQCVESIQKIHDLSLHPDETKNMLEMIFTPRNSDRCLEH
Sequence of Aryl hydrocarbon receptor (Homo sapiens) (P35869 whole entry, looked up): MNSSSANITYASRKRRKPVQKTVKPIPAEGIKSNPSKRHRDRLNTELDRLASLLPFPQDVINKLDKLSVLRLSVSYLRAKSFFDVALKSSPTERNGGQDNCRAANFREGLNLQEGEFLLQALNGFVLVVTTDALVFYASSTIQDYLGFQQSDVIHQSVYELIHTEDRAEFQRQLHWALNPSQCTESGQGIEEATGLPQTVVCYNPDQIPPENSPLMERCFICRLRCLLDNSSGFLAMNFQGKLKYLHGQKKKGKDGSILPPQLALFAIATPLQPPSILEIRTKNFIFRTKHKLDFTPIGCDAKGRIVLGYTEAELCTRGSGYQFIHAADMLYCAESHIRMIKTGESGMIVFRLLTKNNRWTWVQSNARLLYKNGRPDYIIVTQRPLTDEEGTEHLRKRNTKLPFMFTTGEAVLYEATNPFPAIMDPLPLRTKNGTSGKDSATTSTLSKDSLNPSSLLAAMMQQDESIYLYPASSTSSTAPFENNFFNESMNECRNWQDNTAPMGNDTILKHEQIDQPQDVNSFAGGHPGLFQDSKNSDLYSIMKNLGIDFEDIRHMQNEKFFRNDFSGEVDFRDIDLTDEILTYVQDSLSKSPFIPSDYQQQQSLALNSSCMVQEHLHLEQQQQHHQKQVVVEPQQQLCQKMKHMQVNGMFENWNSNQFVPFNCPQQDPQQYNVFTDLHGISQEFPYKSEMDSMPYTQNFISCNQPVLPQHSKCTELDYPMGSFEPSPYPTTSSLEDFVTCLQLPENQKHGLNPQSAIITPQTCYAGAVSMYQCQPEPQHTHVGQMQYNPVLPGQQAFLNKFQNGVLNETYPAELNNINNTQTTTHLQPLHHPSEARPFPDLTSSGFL

| SMILES | Potency [1] | Potency [2] | Potency [3] | Potency [4] | Potency [5] | Potency [6] | Potency [7] | Potency [8] | Potency [9] | Potency [10] | Potency [11] | Potency [12] | Potency [13] | Potency [14] | Potency [15] | Potency [16] | Potency [17] | Potency [18] | Potency [19] | Potency [20] |
| --- | --- | --- | --- | --- | --- | --- | --- | --- | --- | --- | --- | --- | --- | --- | --- | --- | --- | --- | --- | --- |
| O=S(=O)(O)c1ccc2nc(-c3ccccc3)[nH]c2c1 | inactive | inactive | inactive | inactive | inactive | inactive | inactive | inactive | inactive | inactive | inactive | inactive | 20.6 µM (active) and inactive | inactive | – | – | – | – | – | – |
| Cc1c(O)cccc1C(=O)N[C@@H](CSc1ccccc1)[C@H](O)CN1C[C@H]2CCCC[C@H]2C[C@H]1C(=O)NC(C)(C)C | 5.31 µM (active) and 2.11 µM (active) | – | inactive | 18.8 µM (active) and 26.6 µM (active) | 26.6 µM (active) and 23.7 µM (active) | 7.5 µM (active) and 2.98 µM (active) | inactive | 13.3 µM (active) and 11.9 µM (active) | – | – | 21.3 µM (active) and 26.6 µM (active) | – | 15 µM (active) and 26.6 µM (active) | – | 53.5 µM (active) | inactive | – | – | – | – |
| CC(=O)C1=C(C)[C@@H]2C[C@@]3(C1)[C@H](C)CC[C@H]3C2(C)C | 63.9 µM (active) and inactive | – | inactive | inactive | inactive | inactive | inactive | inactive | inactive | inactive | inactive | inactive | inactive | inactive | inactive | – | inactive | inactive | inactive | – |
| CC(C)(C)c1ccc(O)c(C(C)(C)C)c1 | 27.2 µM (active) and 30.6 µM (active) | 30.5 µM (active) and 24.3 µM (active) | – | inactive | 54.3 µM (active) and 54.5 µM (active) | 48.4 µM (active) and 48.6 µM (active) | – | inactive | inactive | – | 48.8 µM (active) and 38.9 µM (active) | – | 61.1 µM (active) | – | 34.5 µM (active) and inactive | 48.8 µM (active) and 43.6 µM (active) | inactive | – | – | – |
| CNC1(C)C2CCC(C2)C1(C)C (stereo not given) | inactive | inactive | inactive | inactive | inactive | inactive | – | inactive | inactive | inactive | inactive | inactive | inactive | inactive | inactive | – | – | – | – | – |
| CCC(=O)/C=C/C1C(C)=CCCC1(C)C (stereo not given) | inactive | inactive | inactive | inactive | inactive | inactive | – | inactive | inactive | inactive | inactive | inactive | inactive | inactive | inactive | inactive | – | – | – | – |
| Cc1occc(=O)c1OC(=O)C(C)C | inactive | inactive | inactive | inactive | inactive | inactive | inactive | inactive | – | – | inactive | – | inactive | inactive | inactive | – | – | – | – | – |
| COC(=O)[C@H]1[C@H]2C[C@@H]3c4[nH]c5cc(OC)ccc5c4CCN3C[C@H]2C[C@@H](OC(=O)c2cc(OC)c(OC)c(OC)c2)[C@@H]1OC | 11.9 µM (active) and 24.3 µM (active) | 11.9 µM (active) and 21.6 µM (active) and 39.7 µM (active) | – | inactive | 16.8 µM (active) and 27.3 µM (active) and 56 µM (active) | inactive | 68.5 µM (active) and 39.7 µM (active) | inactive | – | – | inactive | – | inactive | inactive | inactive | – | – | – | – | – |
| Oc1c(Cl)cc(Cl)c(Cl)c1Cc1c(O)c(Cl)cc(Cl)c1Cl | 26.6 µM (active) and 9.66 µM (active) and 24.3 µM (active) | 10.6 µM (active) and 2.43 µM (active) and 1.93 µM (active) | inactive | inactive | 10.6 µM (active) and 5.43 µM (active) and 6.11 µM (active) | 6.09 µM (active) | – | inactive | – | – | 173 nM (active) and 977 nM (active) and 1.68 µM (active) | – | 24.3 µM (active) and 8.63 µM (active) and 8.41 µM (active) | – | 24.5 µM (active) and 4.9 µM (active) | – | – | – | – | – |
| COc1ccc(CCN(C)CCCC(C#N)(c2ccc(OC)c(OC)c2)C(C)C)cc1OC (stereo not given) | 23.7 µM (active) and 21.6 µM (active) | 26.6 µM (active) and 30.6 µM (active) | inactive | inactive and 30.6 µM (active) | – | 27.3 µM (active) | – | – | – | – | inactive | – | – | – | inactive | inactive | – | – | – | – |
| CCc1cc(C(C)(C)C)c(O)c(C(C)(C)C)c1 | – | – | inactive | inactive | inactive | inactive | inactive | inactive | inactive | inactive | inactive | inactive | inactive | inactive | inactive | inactive | – | – | – | – |
| CC(=O)Nc1ccc(C(=O)CCl)cc1 | inactive and 8.63 µM (active) | – | – | inactive | inactive | 7.7 µM (active) | inactive | inactive | inactive | – | 13.8 µM (active) | 34.6 µM (active) | inactive and 19.3 µM (active) | inactive | inactive | inactive and 3.89 µM (active) | – | – | – | – |
| CCN(CC)C(=S)SSC(=S)N(CC)CC | 34.2 µM (active) | – | – | inactive | 168 nM (active) and 68.6 nM (active) and 55.8 nM (active) | 86.3 nM (active) and 44.3 nM (active) | – | – | – | – | inactive | 77 nM (active) and inactive | 27.9 µM (active) and inactive | – | inactive and 39.8 µM (active) | inactive | – | inactive | – | – |
| CCCCC(CC)COC(=O)CC(C(=O)OCC(CC)CCCC)S(=O)(=O)O (stereo not given) | – | – | inactive | inactive | inactive | inactive | inactive | inactive | inactive | – | – | – | 58.8 µM (active) and 54.5 µM (active) | – | 47.1 µM (active) and inactive | 52.9 µM (active) | 21.3 µM [inhibitor] (active) and 54.9 µM [inhibitor] (active) | inactive | inactive and 15 µM (active) | inactive |
| CC(C)(C)NCC(O)COc1ccccc1OCC1CCCO1 (stereo not given) | – | – | – | – | – | – | – | – | – | inactive | inactive | inactive | inactive | inactive | – | – | – | – | – | – |
| C1COC(NC(C2CC2)C2CC2)=N1 | – | 29.8 µM (active) | inactive | inactive | inactive | inactive | inactive | inactive | inactive | inactive | inactive | inactive | inactive | inactive | inactive | inactive | inactive | inactive | – | – |
| CCC[C@H](N[C@@H](C)C(=O)N1[C@H](C(=O)O)C[C@@H]2CCCC[C@@H]21)C(=O)OCC | – | inactive | inactive | – | inactive | inactive | inactive | inactive | inactive | inactive | inactive | inactive | inactive | inactive | inactive | inactive | inactive | inactive | inactive | inactive |
| Nc1ccc(O)cc1 | 8.41 µM (active) and 17.2 µM (active) and 14.2 µM (active) | – | – | inactive and 63.5 µM (active) | inactive and 31.8 µM (active) | 54.5 µM (active) and 31.8 µM (active) | – | 54.5 µM (active) and 50.4 µM (active) | inactive | inactive | inactive | 29.8 µM (active) | 12.7 µM (active) and inactive | inactive | inactive | 25.5 µM (active) and inactive | – | inactive | inactive | – |
